# Screens as filed in PubChem.
# An excerpt weighted towards active compounds, which were near 2.6% of everything screened.
# EWS-Fli inh – blocks EWS/Fli oncoprotein-driven transcription; A673 NR0B1-luciferase reporter, viability-normalised; inhibition, % at 12.6 µM; 350,000 tested, 0.67% active;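 active means mean inhibition of at least 50% after viability correction, with every replicate also passing that limit; inconclusive means mean reaches 50% but only one of two replicates passes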;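 further: firefly luciferase signal divided by Alamar Blue viability fluorescence both relative to DMSO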
# TWEAK-Fn14 inh – TWEAK-Fn14 signaling inhibition; TWEAK-stimulated Fn14 reporter cells, luciferase luminescence, 8 h; inhibition, % at 10 µM; 360,000 tested, 2% active; AID 1159606; in the data active means inhibition above about 50%
# LGR2 inh – Drosophila LGR2 receptor signaling inhibition; HEK293 LGR2, CRE-luciferase, bursicon-stimulated, 4 h; inhibition, % at 9.99 µM; 380,000 tested, 0.35% active;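 active means drop in luminescence signal, shown as inhibition above about 50% in the replicate tests, limit read from the data, passing the limit was not always enough; inconclusive means probably only some replicates passing the limit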;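 further: agonist challenge used bursicon conditioned medium at about half maximal strength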
# EBV LMP1 NFkB – inhibitors of Epstein-Barr LMP1-induced NF-kappaB reporter; LMP1-induced NF-kappaB luciferase reporter cells, luminescence; inhibition, % at 12.5 µM; AID 504558; 350,000 tested, 0.69% active; in the data active means inhibition above about 41%; inconclusive means no clear call, values can overlap the other calls;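 further: 0% = neutral control wells and 100% = reference inhibitor control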
# TROY NFkB inh – TROY signaling inhibition | Q293 LMP1-TROYcd NF-kB luciferase reporter, 4 h | inhibition, % at 10 µM | 360,000 tested, 0.98% active;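 active means compounds whose plate-normalised and pattern-corrected inhibition of the luciferase reporter signal at the single screening dose is 50% or more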
# Numbers without * were called inactive; ? = inconclusive; nt = no result given; ! = not active in a repeat.
SMILES,EWS-Fli inh,TWEAK-Fn14 inh,LGR2 inh,EBV LMP1 NFkB,TROY NFkB inh
Clc1ccc(Nc2nnc(-c3ccc4c(c3)OCO4)o2)cc1,-94.9,nt,-49.7,nt,nt
CC(=O)NCCNC(=O)c1ccc(CSc2nc3ccccc3s2)cc1,nt,85.0*,66.9*,28.2,69.2*
COc1ccc(NC(=O)Nc2ccc3c(c2)[C@H]2C[C@H](CC(=O)NCc4ccccn4)O[C@@H](CO)[C@H]2O3)cc1,0.9,nt,-6.6,nt,nt
Cc1noc(C)c1NC(=O)N(C)C[C@@H]1Oc2ccc(NS(=O)(=O)c3ccccc3)cc2C(=O)N([C@H](C)CO)C[C@H]1C,0.6,nt,-1.8,nt,nt
O=C1S/C(=C\c2ccc(N3CCOCC3)o2)C(=O)N1Cc1ccc(F)cc1,nt,51.9*,nt,6.5,14.5
CC(NS(=O)(=O)c1ccc(Br)cc1)C(=O)NCCc1ccccc1 (stereo not drawn),nt,-2.2,5.1,-3.1,56.8*
COc1ccc(CN(C)C[C@H]2Oc3c(NC(=O)c4cnccn4)cccc3C(=O)N([C@@H](C)CO)C[C@@H]2C)cc1,2.7,nt,0.0,nt,nt
COc1ccc(CCNC(=O)c2cc3c(=O)n4ccccc4nc3n(CCN3CCOCC3)c2=N)cc1,11.0,63.3*,7.4,0.0,47.6
COC(=O)c1sc(NC(=S)NC(=O)c2ccccc2F)nc1C,-48.3,52.3*,-11.0,-1.3,21.1
c1csc(CNc2ncnc3ccc(-c4ccoc4)cc23)c1,-9.5,88.2*,44.8,?,55.2*
CCn1c(SCC(=O)Nc2ccccc2C)nnc1-c1ccccc1O,nt,11.6,1.8,0.0,2.5
c1csc(CNc2ncnc3ccc(-c4ccc5c(c4)OCO5)cc23)c1,1.2,-24.1,nt,2.2,15.4
O=C(O)C[C@@H]1C[C@@H]2c3cc(NC(=O)C4CCC4)ccc3O[C@@H]2[C@@H](CO)O1,5.6,nt,11.6,nt,nt
CCOC(=O)c1ccc(NS(C)(=O)=O)cc1,nt,82.2*,0.7,1.4,nt
CCOc1ccccc1-n1c(SCC(=O)Nc2ccccc2C(=O)O)nc2ccccc2c1=O,12.7,92.3*,40.5,20.6,77.9*
Cc1ccnc(NC(=O)c2sc3ccccc3c2Cl)c1,nt,74.8*,86.7*,61.4*,53.9*
Cc1ccc(-c2nc(C(Cl)Cl)c3ccccc3n2)cc1,58.9*,13.4,-35.4,-21.0,-59.2
Cc1ccc(OCC(O)Cn2c(=N)n(Cc3ccccc3)c3ccccc32)cc1 (stereo not drawn),nt,12.0,nt,-3.3,-11.3
COc1cc(C(=O)NCc2ccc(-c3nc4ccccc4s3)cc2)cc(OC)c1OC,-33.4,-40.0,nt,8.7,-16.3
CC(=O)N(C)/C=C1\Sc2ccccc2C1=O,nt,-16.3,-21.9,-9.4,29.4
C[C@H]1CN([C@@H](C)CO)C(=O)Cc2cc(NS(=O)(=O)c3cn(C)cn3)ccc2O[C@H]1CN(C)Cc1ccc(C(=O)O)cc1,-11.9,nt,-2.2,nt,nt
CCCCCCCCC(c1nc2ccccc2[nH]1)N1CCN=C1c1cc2ccccc2[nH]1 (stereo not drawn),38.0,12.9,79.7*,nt,-5.4
Cc1nc(CCNC(=O)C2CCC(=O)N(CCc3cccc(F)c3)C2)sc1C (stereo not drawn),2.7,6.1,-0.9,6.4,-1.2
N#Cc1nc(Nc2cc(F)cc(F)c2)c2ncn(CC(F)F)c2n1,-66.3,13.2,-46.2,-18.5,-44.4
CCOc1ccc2nc(SCCNS(=O)(=O)c3ccccc3)sc2c1,0.0,54.8*,15.8,7.1,20.1
SMILES,EWS-Fli inh,TWEAK-Fn14 inh,LGR2 inh,EBV LMP1 NFkB,TROY NFkB inh
COc1ccccc1C(=O)Nc1nc2ccc(S(C)(=O)=O)cc2s1,nt,26.0,nt,-4.1,-19.6
CCOc1ccc(NC(=O)CCN2C(=S)NC(C)(C)CC2C)cc1 (stereo not drawn),-5.5,94.3*,12.0,3.2,-2.1
O=C(CNC(=O)/C(=C\c1ccccc1)NC(=O)c1ccc(Br)cc1)OCc1ccccc1,nt,73.0*,nt,9.7,nt
COc1ccc(NC(=O)Nc2cccc3c2O[C@H](CN(C)S(=O)(=O)c2ccc(OC)cc2)[C@H](C)CN([C@@H](C)CO)C3=O)cc1,2.1,nt,-20.2,nt,nt
Oc1ccc(C[C@@H](CN2CCCC2CN2C(=S)NC[C@@H]2Cc2ccccc2)N2C[C@H](Cc3ccccc3)N(CC3CCCCC3)C2=S)cc1 (stereo partly drawn),16.7,9.7,-13.0,nt,8.2
Cc1ccc(NC(=S)Nc2cccc3cnccc23)cc1C,-22.2,25.8,-70.1,-14.6,28.6
